Only some compounds are listed: those with a hit (about 20% of all), similar ones and a draw of the others.
Pf growth 48h – Primary qHTS for delayed death inhibitors of the malarial parasite plastid, 48 hour incubation. P. falciparum luciferase growth in erythrocytes, 48 h. Potency, µM (titrated, usually from 28.7 µM), most hits filed as inhibitors. 5.9% of 310,000 active. AID 504832, 2011
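Parasite viability was followed by luminescence of a genomically integrated firefly luciferase. Cultures held 0.1% parasitemia at 2% hematocrit (final), incubated under 5% CO2 at 37 C.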
Cycloheximide cs – Cycloheximide Counterscreen for Small Molecule Inhibitors of Shiga Toxin. cell reporter, cycloheximide protein synthesis inhibition counterscreen. 12% of 300,000 active. max response, %; in the data active means max response mostly above about 13%, no sharp cut-off; inactive means mostly below about 14%; further: read at 38.3 µM for the half of the compounds with a filed dose
Pf growth 96h – Primary qHTS for delayed death inhibitors of the malarial parasite plastid, 96 hour incubation; P. falciparum luciferase reporter growth, 96 h; Potency, µM (titrated, usually from 28.7 µM), most hits filed as inhibitors; 6.9% of 320,000 active; AID 504834, 2011
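Delayed-death screen, second-generation endpoint: infected erythrocytes, 2% hematocrit, 0.05% parasitemia final; 96 hours at 37 C, 5% CO2; luciferase detection reagent; luminescence decrease equals reduced growth.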
Shiga inhibitor – A qHTS for Small Molecule Inhibitors of Shiga Toxin; 9.2% of 290,000 active; Vero cells, Shiga toxin protein synthesis inhibition reporter; inhibition, % at 38.7 µM; in the data active means inhibition mostly above about 28%, no sharp cut-off; inactive means mostly below about 43%
HCMV inh – qHTS Assay for inhibitors of the human cytomegalovirus (HCMV); HFF cells, HCMV-luciferase reporter, 72 h; active compounds read low; activity change, negative = inhibition, % at 57.5 µM; 4.5% of 410,000 active; AID 1259415, 2018; in the data active means activity change below about -60%; inconclusive means no clear call, values can overlap the other calls; inactive means above about -39%
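Inhibition of viral replication was scored as loss of reporter luminescence in HFFs infected with HCMV-luciferase (MOI 1 PFU/cell) for 72 h; compounds tested at 2 doses, normalized to buffer and Salinomycin controls.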
Of the large screens only hits and unclear results are named; the others gave an inactive call. Unless noted, the call rests on the fitted dose curve; in most records, active means well fitted inhibition curve with a large enough effect; inconclusive means small, poorly fitted or top-dose-only effect, or another doubt; inactive means no such curve, though single readings can be large or run the other way.

Cc1nc(Cl)c(C(=O)NCc2ccccc2)c(C)c1Cl	HCMV inh -69.9
Cc1ccc(C(=O)c2c3ccc([N+](=O)[O-])cc3[n+]([O-])n2CCC(N)=O)cc1	none
CCOc1ccccc1NC(=O)Cn1c(=O)n(Cc2ccc(C(=O)NCCCOC)cc2)c(=O)c2ccccc21	none (no result: Pf growth 48h, Cycloheximide cs, Pf growth 96h, Shiga inhibitor)
Cc1c([N+](=O)[O-])cc(C(=O)Nc2ccc(NC(=O)c3ccco3)cc2)cc1[N+](=O)[O-]	Pf growth 48h inconclusive, HCMV inh inconclusive
Cc1csc(NC(=O)CSc2nnc3ncccn23)n1	Pf growth 96h inconclusive, HCMV inh -86.8
Cc1cc(C)c(C)c(S(=O)(=O)N2CCN(C(=O)C3CSC4(C)CCC(=O)N34)CC2)c1C (centres undefined)	Pf growth 48h 10µM, Pf growth 96h inconclusive (no result: Cycloheximide cs, Shiga inhibitor, HCMV inh)
CNC(=O)c1cc(S(=O)(=O)Nc2ccc(C)cc2C)ccc1C	none
COc1ccc(-n2nc(C(=O)NCC(=O)N3CC(C)CC(C)C3)c3ccccc3c2=O)cc1 (centres undefined)	Pf growth 48h inconclusive
Cc1cc(OCC(=O)N2CCOCC2)ccc1NC(=O)c1ccccc1C	Cycloheximide cs 21
COC(/C=C/Nc1ccc(OC)cc1)=C(C#N)C#N	Pf growth 48h inconclusive
Cc1ccc(C)c(N2CCN(C(=O)COc3cc(=O)n(C)c4ccccc34)CC2)c1	Pf growth 48h inconclusive
COc1ccccc1-c1cc2nc(-c3ccccc3)cc(N3CCN(C(=O)c4ccco4)CC3)n2n1	HCMV inh -100 (no result: Pf growth 48h, Cycloheximide cs, Pf growth 96h, Shiga inhibitor)
Nc1cc(-c2ccccc2)c[nH]c1=O	none (no result: Pf growth 48h, Pf growth 96h, HCMV inh)
CCCCOc1ccccc1C(=O)Nc1nonc1-c1ccccc1	HCMV inh -99.5 (no result: Pf growth 48h, Cycloheximide cs, Pf growth 96h, Shiga inhibitor)
CN(Cc1ccccc1)C(=O)CN1CCN(C(c2ccccc2)c2ccccc2)CC1	Pf growth 96h 10µM
COc1ccc(NC(=O)NCCCN2CCN(c3cc(C)ccc3C)CC2)cc1	Pf growth 48h inconclusive
CCOc1ccc(S(=O)(=O)N2CCC(C(=O)NCC3CCCO3)CC2)cc1C (centres undefined)	Pf growth 96h 2.3µM
O=C(NC(=S)Nc1nc(-c2ccccc2)cs1)c1ccco1	none
COc1ccc(NC(=O)COC(=O)c2c3c(nc4ccccc24)CCCC3)cc1Cl	Pf growth 48h 11.7µM, HCMV inh inconclusive (no result: Pf growth 96h)
CN1N=C2c3ccccc3CCC2C1c1ccc(F)cc1 (centres undefined)	Pf growth 48h 1.3µM, Cycloheximide cs 76, Pf growth 96h 1.7µM, Shiga inhibitor 87
CCCN1CCC(N2CCCC(C(=O)O)C2)CC1 (centres undefined)	HCMV inh -60
O=C(O)c1ccccc1C=NNc1ccccn1	none (no result: Pf growth 48h, Cycloheximide cs, Pf growth 96h, Shiga inhibitor)
CC(C)=CCC/C(C)=C/CC/C(C)=C/CC/C(C)=C/CC1=C(C)C(=O)c2ccccc2C1=O	Pf growth 48h 11.7µM, Pf growth 96h 5.22µM
CCc1ccc(C(=O)CSc2nc3ccccc3c(=O)[nH]2)cc1	Cycloheximide cs 14, Pf growth 96h 10µM (no result: Pf growth 48h)
COc1ccc(CNC(=O)Nc2cccc(Cl)c2)cc1	Cycloheximide cs 43, Pf growth 96h 10µM, Shiga inhibitor 46 (no result: HCMV inh)
COc1cccc(-c2nc(N)nc(SC)c2C#N)c1	Cycloheximide cs 13.7
Cc1cccc(N2CCN(C(=O)COc3cc(=O)n(C)c4ccccc34)CC2)c1C	Pf growth 48h 12µM, Pf growth 96h inconclusive
Cc1cc(C)c(NC(=O)/C(=C/c2ccccc2)c2ccccc2)c(C)c1	Pf growth 48h 4.1µM
O=C(Nc1nonc1-c1ccc(Cl)cc1)c1ccccc1F	HCMV inh -68.2 (no result: Pf growth 48h, Cycloheximide cs, Pf growth 96h, Shiga inhibitor)
Cc1cccc(C)c1-n1nnnc1C(c1cc2ccccc2o1)N1CCC(n2c(=O)[nH]c3ccccc32)CC1 (centres undefined)	HCMV inh -66.6 (no result: Pf growth 48h, Cycloheximide cs, Pf growth 96h, Shiga inhibitor)
Cc1ccccc1Nc1nc(N)nc(COC(=O)CC2CC3CCC2C3)n1 (centres undefined)	Pf growth 96h inconclusive
Cc1cccc(C)c1OC(=O)CSc1nnc(-c2ccc3c(c2)OCO3)o1	none (no result: Pf growth 48h, Cycloheximide cs, Pf growth 96h, Shiga inhibitor)
CCOC(=O)C(=O)Nc1c(C(=O)Nc2cccc(F)c2)oc2ccccc12	none (no result: Pf growth 48h, Cycloheximide cs, Pf growth 96h, Shiga inhibitor)
CC1CCN(C(=O)CSc2nc3c(c(=O)n2C)SCC3)CC1	Cycloheximide cs 18, Pf growth 96h inconclusive, HCMV inh inconclusive
CCCOc1ccc(OCCSc2ncccn2)cc1	Cycloheximide cs 44, Shiga inhibitor 81
CCOC(=O)c1c(NC(=O)/C=C/C(=O)O)sc(C)c1-c1ccc(C)c(C)c1	Pf growth 48h 9.28µM
CC[C@H](NC(=O)[C@H](CCC(=O)O)NC(=O)[C@H](CCC(=O)O)NC(=O)[C@H](CC(=O)O[S+](=O)([O-])c1cccc2c(NCCN)cccc12)NC(=O)[C@H](CCC(=O)O)NC(=O)[C@H](CC(=O)O)NC(C)=O)C(=O)ON[C@@H](C)C(=O)N[C@@H](CO)C(=O)N[C@@H](CCCCNC(=O)c1ccc(N=Nc2ccc(N(C)C)cc2)cc1)C(N)=O	none (no result: Pf growth 48h, Pf growth 96h, HCMV inh)
Cc1ccc(S(=O)(=O)Nc2cc(C)cn(Cc3ccc(F)cc3)c2=O)cc1	Pf growth 48h 0.21µM, Pf growth 96h inconclusive
Cc1nc2c(-c3ccccc3)cnn2c(N)c1-c1ccccc1	HCMV inh -91
C#CCSc1nnc(-c2ccc([N+](=O)[O-])cc2)o1	Cycloheximide cs 23.2, Shiga inhibitor 57.8
Cc1ccc(-n2ncc3c2CC(C)(C)CC3NC(=O)c2ccccn2)cc1 (centres undefined)	Cycloheximide cs 21.0, Pf growth 96h 14.7µM
C=CCn1c(SCC(=O)c2ccc(OC)cc2)nnc1-c1ccc2c(c1)OCO2	Pf growth 96h inconclusive
Cc1ccccc1NC(=O)CNC(=O)c1ccc(C(F)(F)F)cc1	none
COc1ccc(C2=NOC(C(=O)N3CCOCC3)C2)cc1OC (centres undefined)	Cycloheximide cs 17.7, Shiga inhibitor 49.5
O=C(CCCn1c(=S)[nH]c2ccccc2c1=O)NCCSCc1ccccc1	HCMV inh inconclusive
O=C1C(Cc2ccccc2)Nc2ncnc(N3CCN(c4ccccc4)CC3)c2N1Cc1ccc(Br)cc1 (centres undefined)	none (no result: Pf growth 48h, Cycloheximide cs, Pf growth 96h, Shiga inhibitor)
CCOC(=O)Cc1csc(NC(=O)COc2ccc(C)cc2)n1	Pf growth 48h inconclusive
c1ccc(C[C@H]2CN=C(Nc3ccccc3)N2CCCC2CCCC2)cc1	Pf growth 48h inconclusive, Pf growth 96h inconclusive (no result: HCMV inh)
Cc1nc(-n2nc(C)c(Cc3ccc4c(c3)OCO4)c2C)sc1C(=O)Nc1cccc(Cl)c1	none (no result: Pf growth 48h, Cycloheximide cs, Pf growth 96h, Shiga inhibitor)
Cc1ccc(CN(C)C(=O)C2CCC(=O)N(C3CCCCCC3)C2)cc1 (centres undefined)	none
C/C=C/c1ccc(OCC(=O)Nc2ccc(OC)c(OC)c2)c(OC)c1	Pf growth 48h inconclusive
CC(C)(C)c1ccc(C(=O)NCC(=O)N2CCCC2)cc1	Cycloheximide cs 26
CCOC(=O)c1c(-c2ccccc2)oc2ccc(N(C(C)=O)S(=O)(=O)c3cc(C)ccc3C)cc12	HCMV inh -106 (no result: Pf growth 48h, Cycloheximide cs, Pf growth 96h, Shiga inhibitor)
CC(=O)Nc1cccc(NC(=O)Nc2ccc(F)cc2F)c1	none
